Reference: PMC4552634, “A New Set of Chemical Starting Points with Plasmodium falciparum Transmission-Blocking Potential for Antimalarial Drug Discovery” (PLoS ONE, 2015)
Screen size: about 13,000 compounds; about 3,200 (25%) showed an effect of 50% or more. The list shows a part of the results.

System: P. falciparum stage V gametocytes
Design: BacTiter-Glo ATP luminescence viability of purified stage V gametocytes in 384-well plates, per cent inhibition versus DMSO
Details: 48 h, 5 µM; inhibitor

Point of comparison: `CC[C@@]1(O)C(=O)OCc2c1cc1n(c2=O)Cc2c-1nc1cc3c(cc1c2CN1CCN(C)CC1)OCCO3` [TCMDC-131875], “% Inhibition” value -10.57%. Against it:
- Oc1ccc(CN2CCN(CCOC(c3ccccc3)c3ccccc3)CC2)cc1Cl [TCMDC-135690] — higher, -0.9629%
- Cc1cccc2nc(-c3ccc(-c4ccc(NC(=O)Nc5ccc(F)c(F)c5F)cc4)s3)[nH]c12 [TCMDC-133222] — lower, -13.04%
- Cc1ccc(Nc2nc(N/N=C/c3cc4c(cc3Br)OCO4)nc(Nc3ccc([N+](=O)[O-])cc3)n2)cc1C [TCMDC-124185] — higher, 19.94%
- c1cc(CN2CCCCC2)cc(-c2cccc(-c3nc4ccccc4[nH]3)c2)c1 [TCMDC-133914] — lower, -55.81%
- c1cc(CN2CCC(CCN3CCCCC3)CC2)cc(-c2cccc(-c3nc4ccccc4[nH]3)c2)c1 [TCMDC-133920] — higher, 106.4%
- c1cc(CN2CCN(CCN3CCOCC3)CC2)cc(-c2csc(-c3nc4ccccc4[nH]3)c2)c1 [TCMDC-133921] — higher, 11.49%
- NC1CCN(Cc2cccc(-c3csc(-c4nc5ccccc5[nH]4)c3)c2)C1 (stereo not drawn) [TCMDC-133876] — higher, 10.66%
- c1cc(CN2CCC(CCN3CCCCC3)CC2)cc(-c2csc(-c3nc4ccccc4[nH]3)c2)c1 [TCMDC-133919] — higher, 95.43%
- c1cc(CN2CCCCC2)cc(-c2ccc(-c3nc4ccccc4[nH]3)cc2)c1 [TCMDC-133890] — higher, -8.246%
- C=CCc1cc(Br)ccc1OCCCOc1c(N)nc(N)nc1N [TCMDC-131367] — higher, 16.05%
- CCn1cc(CN2CCCC(C(=O)Nc3ccc(-c4nc5ccccc5[nH]4)cc3)C2)c(C)n1 (stereo not drawn) [TCMDC-124673] — lower, -63.8%
- CCc1ccc(N2C(=O)C3C(Cc4ccc(OC(C)(C)C)cc4)NC4(C(=O)N(Cc5ccccc5)c5ccc(F)cc54)C3C2=O)cc1 (stereo not drawn) [TCMDC-139770] — higher, 11.03%
- COc1ccc(N(c2nc(-c3cc(Cl)ccc3Cl)cs2)C2CCNC2)cc1 (stereo not drawn) [TCMDC-136655] — higher, 0.8137%
- CCN(CC)CCCN(C(=O)Nc1cc(F)cc(F)c1)c1nc(-c2ccc(F)cc2)cs1 [TCMDC-136665] — lower, -54.99%
- COc1ccc(N(c2nc(-c3cc(Cl)ccc3Cl)cs2)C2CCNCC2)cc1 [TCMDC-136654] — higher, 103.4%
- CC(=O)N(Cc1nc(-c2cc(C(F)(F)F)cc(C(F)(F)F)c2)cs1)c1c(C)cccc1C [TCMDC-135641] — higher, 20.05%
- Fc1ccc(N(c2nc(-c3cc(F)cc(C(F)(F)F)c3)cs2)C2CCNCC2)cc1 [TCMDC-136656] — higher, 103.4%
- Cc1cc(F)ccc1N(c1nc(-c2cc(Cl)ccc2Cl)cs1)C1CCNC1 (stereo not drawn) [TCMDC-136653] — higher, 19.89%
- COc1ccc(F)cc1-c1csc(N(c2ccc(F)cc2)C2CCNCC2)n1 [TCMDC-136652] — higher, 68.19%
- N#Cc1ccc2[nH]cc(CN3CCC4(CC3)CN(CCNCc3ccccc3)C(=O)CO4)c2c1 [TCMDC-136734] — lower, -19.1%
- Cc1ccccc1C1CCN(C2CCC(NC(=O)/C=C/c3ccc(C(F)(F)F)cc3)CC2)CC1 (stereo not drawn) [TCMDC-133511] — lower, -86.18%
- CCOc1ccc2ccccc2c1C(=O)Nc1cc(C)nn1-c1nc(C)cc(=O)[nH]1 [TCMDC-124946] — lower, -19.22%
- O=C(/C=C/c1ccc(Cl)c(Cl)c1)NC1CCN(CCCNC(=O)c2cccc(Cl)c2)CC1 [TCMDC-133356] — higher, 10.9%
- CCc1c(CCNCCCC(C)CCNCCc2ccc(OC)c(OC)c2CC)ccc(OC)c1OC (stereo not drawn) [TCMDC-132065] — higher, 107.6%
- COc1cccc(CCc2c(CCNCCCCCCNCCc3ccccc3)ccc(OC)c2OC)c1 [TCMDC-132105] — higher, 111.5%
- COc1cccc(C(=O)NCCc2cccc(Cl)c2)c1Oc1ccccc1 [TCMDC-141237] — lower, -16.09%
- CCc1c(CCNCCCCCNCCc2ccc(OC)c(OC)c2CC)ccc(OC)c1OC [TCMDC-132064] — higher, 110.1%
- COc1cccc(-c2ccc(O)c(CNCCc3cccc(F)c3)c2)n1 [TCMDC-124645] — higher, 3.898%
- CCC(=O)c1cc(C(=O)NCCc2cccc(OC)c2)ccc1OC [TCMDC-140139] — higher, 9.268%
- CCc1c(CCNCCc2cccc(CCNCCc3ccc(OC)c(OC)c3CC)c2)ccc(OC)c1OC [TCMDC-132056] — higher, 108.6%
- CCOC(=O)C1=C(C)NC2=C(C(=O)CC(C)(C)C2)C1c1ccc(Br)cc1 (stereo not drawn) [TCMDC-124142] — higher, 9.854%
- N#Cc1ccc2c(c1)CCN(CCC1CCC(NC(=O)Nc3ccnc4ccccc34)CC1)C2 (stereo not drawn) [TCMDC-139289] — lower, -21.63%
- COc1ccc(Cc2c(C)nc3nc(N)nc(N)c3c2C)cc1 [TCMDC-137660] — higher, 3.866%
- COC(=O)c1ccc(CC(C)NCC(O)c2cccc(I)c2)cc1 (stereo not drawn) [TCMDC-131484] — lower, -10.65%
- O=C(C1CCN(c2nnnn2-c2ccccc2)CC1)N1CCc2ccccc2C1 [TCMDC-123642] — higher, 26.99%
- CCc1c(CCNCCCCCCNCCc2ccccc2)ccc(OC)c1OC [TCMDC-132063] — higher, 92.32%
- COc1ccc(N2CCN(CCc3ccc(NC(=O)c4ccc([N+](=O)[O-])cc4)cc3)CC2)c(OC)c1 [TCMDC-138185] — lower, -26.83%
- COc1cc(C)c(C(O)CNC(C)CCc2ccccc2)cc1C (stereo not drawn) [TCMDC-131251] — higher, 28.09%
- CCc1c(CCNCCCCCCNCCc2ccc(OC)cc2)ccc(OC)c1OC [TCMDC-132050] — higher, 110.1%
- CCc1c(CCNCC/C=C/CCNCCc2ccc(OC)c(OC)c2CC)ccc(OC)c1OC [TCMDC-132062] — higher, 100.4%
- CCc1c(CCNCCCCCCNCCc2ccc([N+](=O)[O-])cc2)ccc(OC)c1OC [TCMDC-132066] — higher, 101.3%
- COc1cc(Cc2cnc(N)nc2N)cc(OCCCCc2ccc([N+](=O)[O-])cc2)c1OC [TCMDC-137901] — higher, 2.332%
- Cc1cccc2[nH]c(-c3cccc(-c4cccc(NC(=O)NCc5ccccc5)c4)c3)nc12 [TCMDC-133159] — higher, 13.2%
- OCCOCn1cnc2cnc(N[C@H]3OC[C@H](O)[C@@H](O)[C@@H]3O)nc21 [TCMDC-138106] — higher, 14.1%
- CCc1c(CCNCCCCCCNCCc2ccc(Br)cc2)ccc(OC)c1OC [TCMDC-132045] — higher, 110%
- COc1cc2c(OC)cccc2cc1CNCCCCCCNCc1cc2cccc(OC)c2cc1OC [TCMDC-137945] — higher, 1.634%
- CCc1c(CCNCCCCCCNCCc2ccc(OC)c(OC)c2CC)ccc(OC)c1OC [TCMDC-132047] — higher, 111.8%
- CCc1c(CCNC/C=C/C=C/CNCCc2ccc(OC)c(OC)c2CC)ccc(OC)c1OC [TCMDC-132061] — higher, 102.8%
- CCc1c(CCNCCCCCCNCCc2ccc(OC)c(OC)c2C)ccc(OC)c1OC [TCMDC-132051] — higher, 107.2%
- O=C1C[C@@H]([S+]([O-])Cc2nccs2)N1CCOCCCCCCc1ccc(Cl)cc1 (stereo partly drawn) [TCMDC-139269] — higher, 27.24%
- Cc1cccc(NC(=O)Nc2ccc(I)c(OCCN(C)C)c2)c1C [TCMDC-139124] — higher, -5.088%
- COc1ccc(Nc2nc(NCc3ccc(-n4ccnc4)cc3)cc(-c3ccc(OC)cc3)n2)cc1 [TCMDC-134025] — higher, -3.76%
- Clc1ccc(Sc2cncnc2N2CCOCC2)cc1 [TCMDC-137279] — higher, 19.11%
- O=C(Cc1ccccc1)NC1CCN(c2ccnc3cc(Cl)ccc23)C1 (stereo not drawn) [TCMDC-133663] — higher, -4.28%
- COCCn1c(Sc2ncnc3sccc23)nc2ccccc21 [TCMDC-125258] — higher, 10.99%
- c1ccn2c(Sc3ncnc4sccc34)ncc2c1 [TCMDC-124602] — higher, 29.96%
- Cn1c(Sc2ncnc3sccc23)nc2ccccc21 [TCMDC-124514] — higher, 74.1%
- c1ccc2sc(Sc3ncnc4sccc34)nc2c1 [TCMDC-125539] — higher, 99.53%
- CN(C)CCCNCCS(=O)(=O)c1cccc(Nc2ccc(-c3cccc(N(C)C)c3)cn2)c1 [TCMDC-134369] — higher, 11.18%
- O=C(NCCc1ccccc1)N(Cc1cccc(-c2ccc(CNCc3ccc4c(c3)OCO4)cc2)c1)C1CCN(Cc2ccccc2)CC1 [TCMDC-140619] — higher, 40.48%
- O=C(NC1CCCCC1)N(Cc1ccc(-c2ccc(CNCc3ccc4c(c3)OCO4)cc2)cc1)C1CCN(Cc2ccccc2)CC1 [TCMDC-140641] — higher, 57.56%
- O=C(NC1CCCCC1)N(Cc1ccc(-c2cccc(CNCc3ccc4c(c3)OCO4)c2)cc1)C1CCN(Cc2ccccc2)CC1 [TCMDC-140640] — higher, 55.3%
- O=C(NC1CCCCC1)N(Cc1cccc(-c2ccc(CNCc3ccc4c(c3)OCO4)cc2)c1)C1CCN(Cc2ccccc2)CC1 [TCMDC-140632] — higher, 106.9%
- O=C(Nc1ccc(OC2CCN(Cc3ccc(F)cc3)CC2)c(Cl)c1)c1ccc(F)cc1 [TCMDC-133752] — higher, 7.555%
- Cc1ccccc1C1CCN(C2CCC(NC(=O)/C=C/c3ccc(C#N)cc3)CC2)CC1 (stereo not drawn) [TCMDC-133527] — lower, -65.01%
- CS(=O)(=O)c1ccc(CNCc2ccc(-c3ccc(-c4nc5cc(C(F)(F)F)ccc5[nH]4)cc3)cc2)cc1.O=C(O)C(F)(F)F [TCMDC-132901] — lower, -22.07%
- COC(=O)c1cc(C(O)CNC(C)CCc2cccc(F)c2)ccc1O (stereo not drawn) [TCMDC-131242] — higher, 17.15%
- CC(Cl)=CCc1c(C)[nH]c2c(ccc3ccccc32)c1=O [TCMDC-124085] — higher, 30.93%
